# Biological target: AgAbp1
# Test: SPOT peptide array binding signal intensity (averaged, normalized) (arbitrary units (background-subtracted, floor 0; scale differs between SH3 domains)); higher = stronger binding of the SH3 domain to the peptide
# Outline: (§1)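 GST-fused SH3 domains, from four yeast species, were produced in E. coli BL21(DE3) and captured on glutathione Sepharose. Membranes of cellulose carrying synthetic 15-mer peptides, in which cysteines had been replaced by serines, were exposed to each domain at 10 μg/ml overnight at 4°C in TBS-based blocking buffer. After anti-GST antibody, an HRP anti-mouse secondary and luminol, spots were imaged and quantified using Genespotter. Binding signal is normalized and background-subtracted spot intensity, averaged over replicates, in arbitrary units that differ between domains.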
row,Binder,SPOT peptide array binding signal intensity
1,RRARRQMGIPTISQV,125

# Biological target: AgBbc1
# Test: as above
# Outline: as §1
row,Binder,SPOT peptide array binding signal intensity
1,RRARRQMGIPTISQV,71.8

# Biological target: AgBem1-D1
# Test: as above
# Outline: as §1
row,Binder,SPOT peptide array binding signal intensity
1,RRARRQMGIPTISQV,252

# Biological target: AgBzz1-D1
# Test: as above
# Outline: as §1
row,Binder,SPOT peptide array binding signal intensity
1,RRARRQMGIPTISQV,41

# Biological target: AgBzz1-D2
# Test: as above
# Outline: as §1
row,Binder,SPOT peptide array binding signal intensity
1,RRARRQMGIPTISQV,35

# Biological target: AgCyk3
# Test: as above
# Outline: as §1
row,Binder,SPOT peptide array binding signal intensity
1,RRARRQMGIPTISQV,5

# Biological target: AgFus1
# Test: as above
# Outline: as §1
row,Binder,SPOT peptide array binding signal intensity
1,RRARRQMGIPTISQV,716

# Biological target: AgHof1
# Test: as above
# Outline: as §1
row,Binder,SPOT peptide array binding signal intensity
1,RRARRQMGIPTISQV,83.8

# Biological target: AgHse1
# Test: as above
# Outline: as §1
row,Binder,SPOT peptide array binding signal intensity
1,RRARRQMGIPTISQV,854

# Biological target: AgLsb1
# Test: as above
# Outline: as §1
row,Binder,SPOT peptide array binding signal intensity
1,RRARRQMGIPTISQV,9.75

# Biological target: AgLsb4
# Test: as above
# Outline: as §1
row,Binder,SPOT peptide array binding signal intensity
1,RRARRQMGIPTISQV,138

# Biological target: AgMyo5
# Test: as above
# Outline: as §1
row,Binder,SPOT peptide array binding signal intensity
1,RRARRQMGIPTISQV,5

# Biological target: AgNbp2
# Test: as above
# Outline: as §1
row,Binder,SPOT peptide array binding signal intensity
1,RRARRQMGIPTISQV,724

# Biological target: AgRvs167
# Test: as above
# Outline: as §1
row,Binder,SPOT peptide array binding signal intensity
1,RRARRQMGIPTISQV,10.7

# Biological target: AgSho1
# Test: as above
# Outline: as §1
row,Binder,SPOT peptide array binding signal intensity
1,RRARRQMGIPTISQV,287

# Biological target: AgSla1-D1-D2
# Test: as above
# Outline: as §1
row,Binder,SPOT peptide array binding signal intensity
1,RRARRQMGIPTISQV,99.5

# Biological target: AgSla1-D3
# Test: as above
# Outline: as §1
row,Binder,SPOT peptide array binding signal intensity
1,RRARRQMGIPTISQV,14.5

# Biological target: CaAbp1-D1
# Test: as above
# Outline: as §1
row,Binder,SPOT peptide array binding signal intensity
1,RRARRQMGIPTISQV,514

# Biological target: CaAbp1-D2
# Test: as above
# Outline: as §1
row,Binder,SPOT peptide array binding signal intensity
1,RRARRQMGIPTISQV,941

# Biological target: CaBbc1
# Test: as above
# Outline: as §1
row,Binder,SPOT peptide array binding signal intensity
1,RRARRQMGIPTISQV,197

# Biological target: CaBem1-D1
# Test: as above
# Outline: as §1
row,Binder,SPOT peptide array binding signal intensity
1,RRARRQMGIPTISQV,299

# Biological target: CaBzz1-D1
# Test: as above
# Outline: as §1
row,Binder,SPOT peptide array binding signal intensity
1,RRARRQMGIPTISQV,98.5

# Biological target: CaBzz1-D2
# Test: as above
# Outline: as §1
row,Binder,SPOT peptide array binding signal intensity
1,RRARRQMGIPTISQV,115

# Biological target: CaCyk3
# Test: as above
# Outline: as §1
row,Binder,SPOT peptide array binding signal intensity
1,RRARRQMGIPTISQV,25.5

# Biological target: CaFus1
# Test: as above
# Outline: as §1
row,Binder,SPOT peptide array binding signal intensity
1,RRARRQMGIPTISQV,657

# Biological target: CaHof1
# Test: as above
# Outline: as §1
row,Binder,SPOT peptide array binding signal intensity
1,RRARRQMGIPTISQV,≤ 0

# Biological target: CaHse1
# Test: as above
# Outline: as §1
row,Binder,SPOT peptide array binding signal intensity
1,RRARRQMGIPTISQV,278

# Biological target: CaLsb1
# Test: as above
# Outline: as §1
row,Binder,SPOT peptide array binding signal intensity
1,RRARRQMGIPTISQV,2.25

# Biological target: CaLsb4
# Test: as above
# Outline: as §1
row,Binder,SPOT peptide array binding signal intensity
1,RRARRQMGIPTISQV,806

# Biological target: CaMyo5
# Test: as above
# Outline: as §1
row,Binder,SPOT peptide array binding signal intensity
1,RRARRQMGIPTISQV,12.5

# Biological target: CaNbp2
# Test: as above
# Outline: as §1
row,Binder,SPOT peptide array binding signal intensity
1,RRARRQMGIPTISQV,1560

# Biological target: CaRvs167
# Test: as above
# Outline: as §1
row,Binder,SPOT peptide array binding signal intensity
1,RRARRQMGIPTISQV,58

# Biological target: CaRvs167-3
# Test: as above
# Outline: as §1
row,Binder,SPOT peptide array binding signal intensity
1,RRARRQMGIPTISQV,89.8

# Biological target: CaSho1
# Test: as above
# Outline: as §1
row,Binder,SPOT peptide array binding signal intensity
1,RRARRQMGIPTISQV,758

# Biological target: CaSla1-D1-D2
# Test: as above
# Outline: as §1
row,Binder,SPOT peptide array binding signal intensity
1,RRARRQMGIPTISQV,385

# Biological target: CaSla1-D3
# Test: as above
# Outline: as §1
row,Binder,SPOT peptide array binding signal intensity
1,RRARRQMGIPTISQV,104

# Biological target: ScAbp1
# Test: as above
# Outline: as §1
row,Binder,SPOT peptide array binding signal intensity
1,RRARRQMGIPTISQV,152

# Biological target: ScBbc1
# Test: as above
# Outline: as §1
row,Binder,SPOT peptide array binding signal intensity
1,RRARRQMGIPTISQV,35.5

# Biological target: ScBem1-D1
# Test: as above
# Outline: as §1
row,Binder,SPOT peptide array binding signal intensity
1,RRARRQMGIPTISQV,100

# Biological target: ScBzz1-D1
# Test: as above
# Outline: as §1
row,Binder,SPOT peptide array binding signal intensity
1,RRARRQMGIPTISQV,11.5

# Biological target: ScBzz1-D2
# Test: as above
# Outline: as §1
row,Binder,SPOT peptide array binding signal intensity
1,RRARRQMGIPTISQV,54.5

# Biological target: ScCyk3
# Test: as above
# Outline: as §1
row,Binder,SPOT peptide array binding signal intensity
1,RRARRQMGIPTISQV,53.5

# Biological target: ScFus1
# Test: as above
# Outline: as §1
row,Binder,SPOT peptide array binding signal intensity
1,RRARRQMGIPTISQV,671

# Biological target: ScHof1
# Test: as above
# Outline: as §1
row,Binder,SPOT peptide array binding signal intensity
1,RRARRQMGIPTISQV,0.5

# Biological target: ScHse1
# Test: as above
# Outline: as §1
row,Binder,SPOT peptide array binding signal intensity
1,RRARRQMGIPTISQV,2110

# Biological target: ScLsb1
# Test: as above
# Outline: as §1
row,Binder,SPOT peptide array binding signal intensity
1,RRARRQMGIPTISQV,72.5

# Biological target: ScLsb2
# Test: as above
# Outline: as §1
row,Binder,SPOT peptide array binding signal intensity
1,RRARRQMGIPTISQV,2

# Biological target: ScLsb3
# Test: as above
# Outline: as §1
row,Binder,SPOT peptide array binding signal intensity
1,RRARRQMGIPTISQV,639

# Biological target: ScLsb4
# Test: as above
# Outline: as §1
row,Binder,SPOT peptide array binding signal intensity
1,RRARRQMGIPTISQV,121

# Biological target: ScMyo3
# Test: as above
# Outline: as §1
row,Binder,SPOT peptide array binding signal intensity
1,RRARRQMGIPTISQV,2.25

# Biological target: ScMyo5
# Test: as above
# Outline: as §1
row,Binder,SPOT peptide array binding signal intensity
1,RRARRQMGIPTISQV,1.5

# Biological target: ScNbp2
# Test: as above
# Outline: as §1
row,Binder,SPOT peptide array binding signal intensity
1,RRARRQMGIPTISQV,1060

# Biological target: ScPex13
# Test: as above
# Outline: as §1
row,Binder,SPOT peptide array binding signal intensity
1,RRARRQMGIPTISQV,96.9

# Biological target: ScRvs167
# Test: as above
# Outline: as §1
row,Binder,SPOT peptide array binding signal intensity
1,RRARRQMGIPTISQV,95

# Biological target: ScSho1
# Test: as above
# Outline: as §1
row,Binder,SPOT peptide array binding signal intensity
1,RRARRQMGIPTISQV,978

# Biological target: ScSla1-D1-D2
# Test: as above
# Outline: as §1
row,Binder,SPOT peptide array binding signal intensity
1,RRARRQMGIPTISQV,484

# Biological target: ScSla1-D3
# Test: as above
# Outline: as §1
row,Binder,SPOT peptide array binding signal intensity
1,RRARRQMGIPTISQV,308

# Biological target: SpAbp1-D1
# Test: as above
# Outline: as §1
row,Binder,SPOT peptide array binding signal intensity
1,RRARRQMGIPTISQV,416

# Biological target: SpBbc1
# Test: as above
# Outline: as §1
row,Binder,SPOT peptide array binding signal intensity
1,RRARRQMGIPTISQV,12.2

# Biological target: SpBzz1-D1
# Test: as above
# Outline: as §1
row,Binder,SPOT peptide array binding signal intensity
1,RRARRQMGIPTISQV,143

# Biological target: SpBzz1-D2
# Test: as above
# Outline: as §1
row,Binder,SPOT peptide array binding signal intensity
1,RRARRQMGIPTISQV,4.25

# Biological target: SpCyk3
# Test: as above
# Outline: as §1
row,Binder,SPOT peptide array binding signal intensity
1,RRARRQMGIPTISQV,3.5

# Biological target: SpHof1
# Test: as above
# Outline: as §1
row,Binder,SPOT peptide array binding signal intensity
1,RRARRQMGIPTISQV,188

# Biological target: SpHof1-2
# Test: as above
# Outline: as §1
row,Binder,SPOT peptide array binding signal intensity
1,RRARRQMGIPTISQV,71

# Biological target: SpHof1-3
# Test: as above
# Outline: as §1
row,Binder,SPOT peptide array binding signal intensity
1,RRARRQMGIPTISQV,435

# Biological target: SpHse1
# Test: as above
# Outline: as §1
row,Binder,SPOT peptide array binding signal intensity
1,RRARRQMGIPTISQV,1100

# Biological target: SpLsb1
# Test: as above
# Outline: as §1
row,Binder,SPOT peptide array binding signal intensity
1,RRARRQMGIPTISQV,7.5

# Biological target: SpLsb4
# Test: as above
# Outline: as §1
row,Binder,SPOT peptide array binding signal intensity
1,RRARRQMGIPTISQV,642

# Biological target: SpMyo1
# Test: as above
# Outline: as §1
row,Binder,SPOT peptide array binding signal intensity
1,RRARRQMGIPTISQV,13.5

# Biological target: SpNbp2
# Test: as above
# Outline: as §1
row,Binder,SPOT peptide array binding signal intensity
1,RRARRQMGIPTISQV,1480

# Biological target: SpPex13
# Test: as above
# Outline: as §1
row,Binder,SPOT peptide array binding signal intensity
1,RRARRQMGIPTISQV,86

# Biological target: SpRvs167
# Test: as above
# Outline: as §1
row,Binder,SPOT peptide array binding signal intensity
1,RRARRQMGIPTISQV,50.2

# Biological target: SpSla1-D1-D2
# Test: as above
# Outline: as §1
row,Binder,SPOT peptide array binding signal intensity
1,RRARRQMGIPTISQV,24.2

# Biological target: SpSla1-D3
# Test: as above
# Outline: as §1
row,Binder,SPOT peptide array binding signal intensity
1,RRARRQMGIPTISQV,131
